Source: PubChem
JMJD2A Tudor = blocks the human JMJD2A Tudor domain. AlphaScreen JMJD2A-Tudor / H3K4me3 peptide binding. Potency, µM (doses to about 114 µM), hits mostly inhibitors. 390,000 compounds, 4.4% hits. AID 504339; note: nearly all actives have a fitted effect of over 50% in size
HP1b binding inh = HP1-beta chromodomain-methylated histone interaction inhibition; 390,000 compounds, 0.56% hits; AID 540317; Potency, µM (top dose mostly 114 µM), most hits filed as inhibitors; AlphaScreen HP1-beta / biotin-H3K9me3 peptide binding; note: nearly all actives have a fitted effect of over 70% in size
Target sequence (P83916 whole entry, looked up): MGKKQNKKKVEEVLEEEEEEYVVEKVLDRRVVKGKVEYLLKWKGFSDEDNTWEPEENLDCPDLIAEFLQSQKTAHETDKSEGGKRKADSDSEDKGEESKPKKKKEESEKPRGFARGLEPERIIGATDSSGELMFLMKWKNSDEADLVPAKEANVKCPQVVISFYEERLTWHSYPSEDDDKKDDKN
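AlphaScreen: HP1-beta (50 nM) preformed 30 min with biotin-H3(1-18)K9me3 peptide (50 nM) in PBS pH 7.4, 0.01% Tween-20. Compound added for 30 min at RT, then streptavidin donor/nickel chelate acceptor beads (10 ug/mL) for 30 min.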
G9a inh = blocks human histone lysine methyltransferase G9a. 350,000 compounds, 8.8% hits. AID 504332. Q96KQ7. Potency, µM (top dose mostly 102 µM), usual class: inhibitors. G9a H3K9 monomethylation, AlphaScreen, 2 h; note: nearly all actives have a fitted effect of over 75% in size
Target sequence (Q96KQ7 913-1193 limits assumed): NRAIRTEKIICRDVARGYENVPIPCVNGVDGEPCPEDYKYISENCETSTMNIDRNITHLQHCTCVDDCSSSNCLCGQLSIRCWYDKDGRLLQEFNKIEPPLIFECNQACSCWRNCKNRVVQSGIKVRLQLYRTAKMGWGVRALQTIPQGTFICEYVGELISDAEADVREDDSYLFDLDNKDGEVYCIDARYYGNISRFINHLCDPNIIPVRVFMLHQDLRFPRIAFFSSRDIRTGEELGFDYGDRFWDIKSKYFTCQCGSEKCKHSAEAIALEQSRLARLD
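Compounds were preincubated with 20 nM G9a for 15 min, after which biotinylated H3K9 peptide (500 nM) and SAM (20 uM) started a 2 h room-temperature reaction. Monomethylated product was quantified by antibody-based AlphaScreen chemiluminescence.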
GLS inh = blocks human kidney-isoform glutaminase activity. Potency, µM (series often up to 45.5 µM), actives largely listed as inhibitors. AID 624170. GLS enzymatic activity, qHTS titration. 410,000 compounds, 0.21% hits
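Human kidney-isoform GLS in 45 mM KH2PO4 pH 8.2, 0.02% Tween-20, with compound, started with 1mM L-Glutamine (added stock). Glutamate oxidase/HRP/Amplex red coupled fluorescence read at start and after 30 min at RT.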
BAZ2B block = BAZ2B (human) inhibition; Q9UIF8; 360,000 compounds, 4.4% hits; Potency, µM (series often up to 114 µM), actives largely listed as inhibitors; AlphaScreen BAZ2B-H3K14Ac peptide displacement; AID 504333; note: nearly all actives have a fitted effect of over 60% in size
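BAZ2B (50 nM) with biotin-H3(5-23)K14Ac peptide (50 nM) in PBS pH 7.4, 0.01% Tween-20, preformed 30 min, then compound 30 min at room temperature; top concentration 110uM. AlphaScreen streptavidin donor/nickel chelate acceptor beads (10 ug/mL final), 20 min dark, signal read.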
A number is an active result; i = inactive; ? = inconclusive; nt = no result given; ! = not confirmed by another sample; [ ] = remark or other dose. An excerpt weighted towards active compounds, which were near 10% of everything screened. Calls come from the whole dose curve; as a rule, active = well fitted curve in the direction sought with a large enough effect; inconclusive = small, poorly fitted or top-dose-only effect, or another doubt; inactive = no such curve, though single readings can be large; an effect the other way counts as inactive or inconclusive.

SMILES | JMJD2A Tudor | HP1b binding inh | G9a inh | GLS inh | BAZ2B block
O=S(=O)(c1cccs1)N1CCN(CC(O)COC2CCCc3ccccc32)CC1 (stereo not given) | 4µM | ? | 18µM | i | 50µM
C#CCOCCOCCOCCNc1nc(N2CCN(C(=O)[C@H](CCCCN)n3cc([C@@H](N)[C@H](C)CC)nn3)CC2)nc(N2CCN(C(=O)[C@H](CCC(=O)O)n3cc([C@@H](N)CCSC)nn3)CC2)n1 | 79µM | i | nt | i | nt
COc1cc(OC)cc(-c2nc3nc(C)c(CCC(=O)Nc4cc(F)ccc4F)c(C)n3n2)c1 | i | i | i | i | i
Cc1sc(NC(=O)CS(=O)(=O)c2ccccc2)c(C(N)=O)c1C | i | i | i | i | i
COc1ccc2c(CN3CCN(Cc4ccccc4)CC3)cc(=O)oc2c1 | nt | nt | nt | i | nt
CCC(c1nc2ccccc2c(=O)n1CCCn1ccnc1)N1C(=O)c2ccccc2C1=O (stereo not given) | ? | i | ? | i | i
CN1C(C(=O)Nc2ccc(C(=O)O)cc2)=C(O)c2ccccc2S1(=O)=O | 79.4µM | i | ? | i | i
O=C(NCc1ccco1)c1ccccc1-c1ccccc1 | i | i | i | i | i
CCc1ccc(Nc2n[n+](-c3ccccc3)c(-c3ccc(OCc4ccccc4)cc3)s2)cc1 | i | i | ? | i | 50.1µM
CCOC(=O)c1c(-c2ccc(F)cc2)csc1NC(=O)C1CC=CCC1C(=O)O (stereo not given) | i | ? | 16µM | i | i
O=C1C=CC(=Nc2ccc3c(c2)C(=O)c2ccccc2-3)O1 | i | i | nt | i | nt
CC(=O)Nc1ccc(C(=O)N/N=C/c2cccnc2)cc1 | i | i | i | i | i
COc1ccc(NC(=O)CN(C)CC(=O)NC2CCC(C)CC2)cc1 (stereo not given) | i | i | i[12.7 µM] | i | i
COCCOC(=O)c1c(NC(=O)CN2CCc3ccccc32)sc(C(N)=O)c1C | i | i | i | i | i
Cc1ccc2c(c1)CCCN2C(=O)c1cc2ccccc2oc1=O | i | i | ? | i | i
CC(=O)N1CCN(c2ccc(C(N)=O)cc2[N+](=O)[O-])CC1 | i | i | i | i | i
COC(=O)c1ccc(NC(=S)NN2CCCCC2c2cccnc2)cc1 (stereo not given) | i | i | nt | i | i
Cc1ccc(-c2nc(C#N)c(N3CCCCC3)o2)cc1 | i | i | 20µM | i | ?
CCOC(=O)c1nc(C)n(-c2ccc([N+](=O)[O-])cc2)n1 | i | i | i | i | i
COc1ccc(-c2cc(C(F)F)n3ncc(C(=O)N4CCc5ccccc54)c3n2)cc1 | 20µM | ? | nt | ? | ?
CS(=O)(=O)c1ccc(C(=O)Nc2cc(S(C)(=O)=O)ccc2Cl)cc1 | i | i | 45µM | i | i
COc1ccccc1-n1cnc2c(c1=O)c1nc3ccccc3nc1n2-c1ccc(C)c(C)c1 | i | i | i | i | 56µM
O=C(CSc1ccc(-c2ccco2)nn1)c1cccc([N+](=O)[O-])c1 | ? | i | 10µM | i | i
S=c1[nH]nc(NC2CCCCC2)s1 | nt | nt | nt | i | nt
O=C(O)c1ccc(Nc2nc(-c3ccccc3)nc3ccccc23)cc1 | 40µM | i | ? | i | i
SMILES | JMJD2A Tudor | HP1b binding inh | G9a inh | GLS inh | BAZ2B block
CN1CCC(N2CCN(c3cccc(C(F)(F)F)c3)CC2)CC1 | i | i | ? | i | ?
Cc1cc(NC(=O)Cn2nc(-c3ccccc3F)ccc2=O)ccc1-n1cnnn1 | i | i | 56.2µM | i | i
Cc1ccc(CNc2nc3ccccc3n2C)cc1 | i | i | i | i | i
Cc1nn(-c2ccccc2)c2c1cc1c(=O)n(C)c(=O)nc-1n2-c1ccccc1F | i | i | 32µM | i | i
COc1cccc(/C=N/NC(=O)CC2C(=O)NN=C2C)c1O (stereo not given) | i | i | i | i | i
O=C(NCCCN1CCOCC1)c1sc2cc([N+](=O)[O-])ccc2c1Cl | 79.4µM | ? | 0.891µM | i | i
CCCCCCC(=O)N(O)C1CC(=O)N(c2ccc(C)cc2)C1=O (stereo not given) | 14.1µM | ? | 1.26µM | nt | i
N#Cc1c(Nc2ccccc2)s[nH]c1=O | i | i | 12.6µM | i | i
CSCC[C@H](NC(=O)c1ccc(Cl)c(S(=O)(=O)N2CCCC2)c1)c1nc2ccccc2[nH]1 | i | i | 35µM | i | ?
O=C(c1cc([N+](=O)[O-])ccc1Cl)N1CCN(c2ccc([N+](=O)[O-])cc2)CC1 | i | i | ? | i | i
C#CCOCCOCCOCCNc1nc(N2CCN(C(=O)[C@H](Cc3cc4ccccc4[nH]3)n3cc([C@@H](N)CC(C)C)nn3)CC2)nc(N2CCN(C(=O)[C@H](Cc3cc4ccccc4[nH]3)n3cc([C@@H](N)CC(C)C)nn3)CC2)n1 | 44.7µM | ? | ? | i | 44.7µM
Cc1ccc(Nc2nc(N)nc(CN3CCN(Cc4ccc5c(c4)OCO5)CC3)n2)c(C)c1 | i | ? | i | i | 56.2µM
CCC1CN(C(=O)N2CCC(C(=O)Nc3cc(C)ccc3C)CC2)c2ccccc2O1 (stereo not given) | ? | i | i | i | 79.4µM
